About 83,000 compounds went through this panel and 20% of them were active in at least one assay; those are over-represented in the sample as a whole.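 The test compound was applied at a single concentration to cells in 96-well plates for 48 hours, and percent growth was recorded.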 Values without a mark were called inactive. Activity calls are given as the source filed them. How the source made its calls: active means growth percent below 10; inactive means the rest.
How the values were obtained:
Experiment in all cases: NCI-60 one-dose screen, 48 h (100 = growth as untreated, 0 = no growth, -100 = all killed)
Details in all cases: 10 µM
DU-145 prostate = tested on: DU-145 prostate
MALME-3M melanoma = tested on: MALME-3M melanoma
MDA-MB-231 breast = tested on: MDA-MB-231 breast
RXF 393 renal = tested on: RXF 393 renal
SF-268 CNS = tested on: SF-268 CNS
SF-539 CNS = tested on: SF-539 CNS
UACC-257 melanoma = tested on: UACC-257 melanoma
M14 melanoma = tested on: M14 melanoma
HCT-15 colon = tested on: HCT-15 colon
HT29 colon = tested on: HT29 colon
SNB-75 CNS = tested on: SNB-75 CNS
SNB-19 CNS = tested on: SNB-19 CNS
U251 CNS = tested on: U251 CNS
PC-3 prostate = tested on: PC-3 prostate
SK-MEL-5 melanoma = tested on: SK-MEL-5 melanoma
UACC-62 melanoma = tested on: UACC-62 melanoma
LOX IMVI melanoma = tested on: LOX IMVI melanoma
SK-MEL-28 melanoma = tested on: SK-MEL-28 melanoma
K-562 leukemia = tested on: K-562 leukemia
SF-295 CNS = tested on: SF-295 CNS

| Compound | growth (DU-145 prostate) | growth (MALME-3M melanoma) | growth (MDA-MB-231 breast) | growth (RXF 393 renal) | growth (SF-268 CNS) | growth (SF-539 CNS) | growth (UACC-257 melanoma) | growth (M14 melanoma) | growth (HCT-15 colon) | growth (HT29 colon) | growth (SNB-75 CNS) | growth (SNB-19 CNS) | growth (U251 CNS) | growth (PC-3 prostate) | growth (SK-MEL-5 melanoma) | growth (UACC-62 melanoma) | growth (LOX IMVI melanoma) | growth (SK-MEL-28 melanoma) | growth (K-562 leukemia) | growth (SF-295 CNS) |
| --- | --- | --- | --- | --- | --- | --- | --- | --- | --- | --- | --- | --- | --- | --- | --- | --- | --- | --- | --- | --- |
| Nc1cc(-c2ccncc2)c[nH]c1=O | 110% | 123% | 115% | 125% | 103% | 104% | 111% | 107% | 103% | 103% | 76.6% | 111% | 103% | 89.1% | 106% | 109% | 91.7% | 105% | – | – |
| Nc1c(Br)cc(Br)c2c1[nH]c(=O)c1ccccc12 | – | 47.8% | 54.8% | 26.2% | 76.9% | 83.7% | 87.9% | – | 75.2% | 98.4% | -33.9% (active) | 94.1% | – | 80.3% | 71.3% | 87.6% | 83.7% | – | 78.4% | 73.1% |
| CC(C)=CCC/C(C)=C/CC/C(C)=C/CC/C=C(\C)CC/C=C(\C)CCC(=O)Nc1ccn(C2OC(CO)C(O)C2(F)F)c(=O)n1 (stereo not drawn) | – | – | 65.2% | – | 19.9% | -22.3% (active) | 18.5% | 2.42% (active) | 50.9% | 36.2% | 4.15% (active) | 23.4% | 20.5% | 37.2% | -63.4% (active) | 22% | 5.76% (active) | 60% | 26.7% | -41.3% (active) |
| CC1C(=NC(=O)c2cnccn2)C(C)C(c2ccc(Cl)cc2)NC1c1ccncc1 (stereo not drawn) | 114% | – | 97% | 100% | 108% | 86.1% | 94.3% | 91.9% | 78.8% | 73% | 78.5% | 88.4% | 76.4% | 75.6% | 88.2% | 91.3% | – | 101% | – | 117% |
| Nc1nc(N)c(N)c(Nc2ccc(CCO)cc2)n1 | 102% | – | 95.3% | 109% | 103% | 111% | 103% | 97.2% | 115% | 104% | – | 124% | 96.6% | 96.8% | 99.4% | 97.5% | 97.2% | 113% | – | 105% |
| Cc1nc2n(c(=O)c1CCN1CCC(c3noc4cc(F)ccc34)CC1)CCC[C@@H]2O | 105% | 89.6% | 90.5% | 108% | 102% | 98.5% | 96.2% | – | 93.8% | 95.2% | 87.1% | 102% | 93.7% | 91.3% | 100% | 98.2% | 97.4% | 97.9% | – | 87% |
| CC(C)C1=C(O)C2=C(C(=O)C1=O)[C@@]1(C)CCCC(C)(C)[C@@H]1CC2 | 81.6% | – | 103% | 84.3% | 63.4% | 90% | 78.7% | 80.7% | 44.2% | 99% | 78.5% | – | 50% | – | 70.1% | 80% | 56.9% | 73.4% | – | 43.3% |
| CCN1CC(CCN2CCOCC2)C(C(c2ccccc2)c2ccccc2)C1=O (stereo not drawn) | 118% | 120% | 87.6% | 107% | 112% | 111% | 105% | 108% | 94.1% | – | 102% | 102% | 101% | 82.7% | 100% | 94.8% | 97.2% | 116% | – | 89.9% |
| COc1ccc(-c2nn(-c3cccc(Cl)c3)cc2-c2c(C#N)c(N)n(N)c(=O)c2C#N)cc1 | 90.5% | – | 75.3% | 65.3% | 60.2% | 72.8% | 90.3% | 73.5% | 94.9% | 66.3% | 48.6% | 64% | – | 54% | 81.9% | 75.8% | 29.5% | 91.6% | – | – |

From PubChem BioAssay (NCI)
